Bioassay records deposited in PubChem by several laboratories.
MCL1 BIM primary = MCL1-BIM-BH3 interaction inhibition (human); Q07820; GST-MCL1 / FITC-Bim-BH3 fluorescence polarization; inhibition, % at 10.9 µM; actives 0.68% (n = 320,000); AID 2057;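 active means inhibition above the mean inhibition of all tested compounds plus 3 SD, set per campaign, cut at about 40% in these data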;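 further: higher means more loss of mP so more displacement of Bim peptide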
Target sequence (Q07820 whole entry, looked up): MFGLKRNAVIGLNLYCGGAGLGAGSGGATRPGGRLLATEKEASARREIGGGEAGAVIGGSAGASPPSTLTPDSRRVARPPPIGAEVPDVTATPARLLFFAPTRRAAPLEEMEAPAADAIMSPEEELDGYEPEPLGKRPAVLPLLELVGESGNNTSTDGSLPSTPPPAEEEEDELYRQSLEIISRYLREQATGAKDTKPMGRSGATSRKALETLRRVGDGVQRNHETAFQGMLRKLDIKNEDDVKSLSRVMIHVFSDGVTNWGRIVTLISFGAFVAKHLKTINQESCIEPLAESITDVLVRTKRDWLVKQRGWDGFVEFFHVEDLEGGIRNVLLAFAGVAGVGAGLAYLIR
GLD-1 RNA inh = GLD-1-TGE RNA interaction inhibition (C. elegans); Q17339; purified GLD-1 + fluorescein TGE RNA, fluorescence polarization; inhibition, % at 5.96 µM; actives 0.44% (n = 320,000); AID 2280;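 active means percent inhibition above a per-plate cutoff, the plate mean of test compounds plus 3 SD, cut at about 30% in these data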
MEX-5 binding = C. elegans MEX-5 TCR-2 RNA binding activity | MEX-5/FITC-TCR2 RNA binding, fluorescence polarization; active compounds read low | Q9XUB2 | actives 0.38% (n = 300,000) | activity score (negative = inhibition of binding), % at 10 µM;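 active means inhibition past about -25% in most replicates, and total fluorescence under double the plate's negative control median, limit read from the data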
BCLXL inh = inhibitors of human Bcl-xL; Q07817; GST-Bcl-xL / FITC-Bim BH3 peptide fluorescence polarization; inhibition, % at 10.9 µM; actives 0.7% (n = 320,000); AID 2129;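 active means inhibition above the mean of all tested compounds plus 3 SD, cutoff set per campaign, cut at about 30% in these data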;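 further: inhibitors lower millipolarization by displacing the labeled peptide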
Target sequence (Q07817 whole entry, looked up): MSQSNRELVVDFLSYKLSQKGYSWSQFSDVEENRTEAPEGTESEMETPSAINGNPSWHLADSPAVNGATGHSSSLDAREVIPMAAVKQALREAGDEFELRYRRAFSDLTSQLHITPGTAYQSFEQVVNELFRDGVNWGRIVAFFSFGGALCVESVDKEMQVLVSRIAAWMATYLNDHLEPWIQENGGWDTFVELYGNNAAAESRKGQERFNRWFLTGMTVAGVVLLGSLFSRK
EBV gp42 block = blocks Epstein-Barr virus glycoprotein 42 binding; Q1HVG2; inhibition, % (tested at 21.74 µM); Fluorescence polarization binding assay, mP read-out; actives 0.42% (n = 220,000); in the data active means inhibition above about 50%
Bcl-xL conf = Bcl-xL (human) inhibition, MCL1 counter-screen confirmation. shares compounds with MCL1 BIM primary. GST-Bcl-xL / FITC-Bim BH3 peptide FP binding. inhibition, % at 10.9 µM. actives 54% (n = 1,700). AID 2166;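 active means inhibition above a cutoff equal to the mean inhibition of all tested compounds plus 3 SD, cut at about 30% in these data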
MCL1 inh confirm = MCL1-BIM-BH3 interaction inhibition, confirmation; GST-MCL1 / FITC-Bim-BH3 fluorescence polarization; actives 61% (n = 1,700); shares compounds with MCL1 BIM primary; inhibition, % at 10.9 µM;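 active means inhibition above the average of all tested compounds plus 3 SD, cut at about 40% in these data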
Of the large screens only hits and unclear results are named; the others gave an inactive call (follow-up assays come after a bar, where shown). Compounds with a hit are over-represented: about 1.3% of the library has one in this group of screens.

Cc1ccc(S(=O)(=O)CCC(=O)OCc2nnc(-c3ccccc3)o2)cc1	none (no result: MCL1 BIM primary, MEX-5 binding, BCLXL inh, EBV gp42 block)
O=C(NCc1ccccn1)c1c(-c2ccccc2)sc2ccccc12	none (no result: MCL1 BIM primary, MEX-5 binding, BCLXL inh, EBV gp42 block)
Cc1ccc(C)c(SCC(=O)Nc2cccnc2Cl)c1	none
O=C(NNC(=O)c1ccccc1F)c1cccc(-n2cccc2)c1	MCL1 BIM primary 65 (no result: EBV gp42 block) | Bcl-xL conf inactive | MCL1 inh confirm 92
CCC(C)NC(=O)CSc1nnc(-c2cc(OC)c(OC)c(OC)c2)c(-c2cc(OC)c(OC)c(OC)c2)n1 (stereo unspecified)	none (no result: EBV gp42 block)
COC(=O)CCCC1=CC2=C(c3ccccc3)C(=O)C(C)(OC(=O)C3CCCC3)C(=O)C2=CN1Cc1ccco1 (stereo unspecified)	none
Cn1cc(C=O)c2ccccc21	none
CSc1ccccc1-c1nnc(-c2ccc(Cl)c(Cl)c2)o1	MCL1 BIM primary 43 | Bcl-xL conf inactive | MCL1 inh confirm inactive
O=C1NC(=S)N(C(=O)c2ccc(F)cc2)/C1=C/c1cccnc1	none
Cc1c(-c2ccc(O)cc2)nc2nc(-c3ccccc3)c(-c3ccccc3)nn12	MCL1 BIM primary 112, BCLXL inh 118 | Bcl-xL conf 44 | MCL1 inh confirm 54
CC(=O)Nc1cccc(NC(=O)Cc2cccs2)c1	none (no result: EBV gp42 block)
CCN(C(=O)C(C)N1C(=O)/C(=C/c2ccco2)SC1=S)C1CCS(=O)(=O)C1 (stereo unspecified)	MCL1 BIM primary 59, BCLXL inh 33 (no result: EBV gp42 block) | Bcl-xL conf inactive | MCL1 inh confirm 56
O=C(NCc1ccccn1)c1ccc(CS(=O)(=O)Cc2ccc(Cl)cc2)o1	none
O=C(Cc1cccs1)Nc1nnc(Cc2ccccc2)s1	MCL1 BIM primary 54 | Bcl-xL conf inactive | MCL1 inh confirm 44
Cn1cccc1/C=C(/C#N)C(N)=S	none
COc1ccc(NC(=O)CSc2nc3nc(C)cc(C)c3c(=O)[nH]2)cc1	MCL1 BIM primary 55, BCLXL inh 35 (no result: EBV gp42 block) | Bcl-xL conf inactive | MCL1 inh confirm inactive
CCn1cc(Cl)c(C(=O)Nc2ccccc2C(N)=O)n1	none
O=C(Nc1cccc(CNCCc2c[nH]c3ccccc23)c1)c1ccccc1Cl	none (no result: EBV gp42 block)
Cc1ccc(-c2nc(-c3ccncc3)no2)cc1Cl	none (no result: EBV gp42 block)
COC(=O)c1cc(NC(=O)Cc2cccs2)cc(C(=O)OC)c1	MCL1 BIM primary 44 (no result: EBV gp42 block) | Bcl-xL conf inactive | MCL1 inh confirm inactive
CC1CCN(CC(=O)NCc2ccco2)CC1	MCL1 BIM primary 68 | Bcl-xL conf inactive | MCL1 inh confirm inactive
COc1cc(Cl)ccc1OCc1cc(C(=O)N2CCCCCCC2)no1	MCL1 BIM primary 84 (no result: MEX-5 binding, EBV gp42 block) | Bcl-xL conf inactive | MCL1 inh confirm inactive
CS(=O)(=O)c1ccc(S(=O)(=O)N2CCC(CO)(CCCc3ccccc3)CC2)cc1	none (no result: EBV gp42 block)
C=CCSc1nnc(NC(=O)CCN2C(=O)C3CC=CCC3C2=O)s1 (stereo unspecified)	MCL1 BIM primary active, GLD-1 RNA inh 77, BCLXL inh 85 (no result: MEX-5 binding, EBV gp42 block) | Bcl-xL conf inactive | MCL1 inh confirm inactive
COc1cccc(CN(C)C(=O)CSCC(=O)Nc2cccc(C)c2)c1OC	none (no result: MEX-5 binding, EBV gp42 block)
Cc1ccc2[nH]c(=O)c3cc(C(=O)NC(C)C)sc3c2c1	MCL1 BIM primary 166.7, GLD-1 RNA inh 154.6, BCLXL inh 137.8 (no result: EBV gp42 block) | Bcl-xL conf inactive | MCL1 inh confirm inactive
Nc1cccc2nsnc12	none
Cc1ccc(OCC(=O)c2cc(C)c(C)cc2C)c([N+](=O)[O-])n1	none
Nc1ccccc1C(=O)NNC(=O)C(=O)/C=C(\O)c1ccccc1	none
COc1ccc(NC(=O)[C@H](C)NC(=O)C2CCN(S(=O)(=O)c3ccc(OC)cc3)CC2)cc1	none (no result: EBV gp42 block)
CCN(C(=O)CSc1nnc(SC)s1)c1c(N)n(Cc2ccccc2)c(=O)[nH]c1=O	MCL1 BIM primary 93.1, GLD-1 RNA inh 58.9, BCLXL inh 84.3 (no result: MEX-5 binding, EBV gp42 block) | Bcl-xL conf inactive | MCL1 inh confirm inactive
NC(=O)c1c(NC(=O)C2CCCO2)sc2c1CCC2 (stereo unspecified)	none
Cc1ccc2c(=O)cc(C(=O)NCc3ccccc3)oc2c1C	none (no result: EBV gp42 block)
Cc1ccc(N=Cc2cc(Cc3ccccc3Cl)cc([N+](=O)[O-])c2O)c(O)c1	MCL1 BIM primary 47, BCLXL inh 44 | Bcl-xL conf inactive | MCL1 inh confirm 47
O=C(O)c1[nH]c2ccccc2c1C(c1cc(Cl)cc([N+](=O)[O-])c1O)c1c(C(=O)O)[nH]c2ccccc12	MCL1 BIM primary 50.6, MEX-5 binding -61.3 (no result: EBV gp42 block) | Bcl-xL conf inactive | MCL1 inh confirm inactive
N#Cc1ccccc1OCCN1C(=O)c2ccccc2C1=O	none
CN1CCN(C2=Nc3c(Cl)cc(Cl)c4cccc2c34)CC1	MCL1 BIM primary 80, GLD-1 RNA inh 40, BCLXL inh 75, EBV gp42 block 63 | Bcl-xL conf 82 | MCL1 inh confirm 110
O=C1c2cc(CO)cc(O)c2C(=O)c2c(O[C@@H]3OC(CO)[C@@H](O)[C@@H](O)[C@@H]3O)cccc21 (stereo partly specified)	none (no result: EBV gp42 block)
CNc1ccc(Br)cc(C(=O)/C=C/c2ccc3c(c2)OCO3)c1=O	MCL1 BIM primary 49 | Bcl-xL conf inactive | MCL1 inh confirm inactive
Cc1ccc(S(=O)(=O)c2nc(C)oc2NCc2ccccc2)cc1	MCL1 BIM primary 40 | Bcl-xL conf inactive | MCL1 inh confirm 57
O=C(O)CCN1C(=O)/C(=C/c2cn(-c3ccccc3)nc2-c2cccs2)SC1=S	none (no result: MCL1 BIM primary, GLD-1 RNA inh, MEX-5 binding, BCLXL inh)
Cc1ccc([C@@H]2C3COCC=C3C(C#N)=C(N)C2(C#N)C#N)o1 (stereo partly specified)	MCL1 BIM primary 104.9, GLD-1 RNA inh 77.7, BCLXL inh 96.5 | Bcl-xL conf 71.2 | MCL1 inh confirm 73.9
COC(=O)c1ccc(C(=O)Nc2ccc(N)cc2N)cc1	MCL1 BIM primary 77, BCLXL inh 76 | Bcl-xL conf inactive | MCL1 inh confirm inactive
CC1(C)CC(=O)C2=C(C1)Nc1ccccc1N=C2	MCL1 BIM primary 106, GLD-1 RNA inh 63, BCLXL inh 91 | Bcl-xL conf inactive | MCL1 inh confirm inactive
c1ccc2sc(N3CCN(Cc4nnnn4CC4CCCO4)CC3)nc2c1 (stereo unspecified)	none
C/C(=N/NC(=O)c1cc2ccccc2cc1O)C1C(=O)c2ccccc2C1=O	MCL1 BIM primary 40.9 | Bcl-xL conf inactive | MCL1 inh confirm 41.2
CC1=C/C(=C/N(C)c2ccccc2)C(=O)S1	MCL1 BIM primary 41 | Bcl-xL conf inactive | MCL1 inh confirm inactive
